Test system: Plasmodium falciparum
Assay: GSK_TCMDC: Inhibition of Plasmodium falciparum 3D7 in whole red blood cells, using parasite LDH activity as an index of growth. Test compounds present at 2uM
Format: functional

SMILES | Inhibition [%]
COc1c(F)cc(CC(C)NCC(O)c2cccc(Cl)c2)cc1F.Cl (stereo unspecified) | 93
FC(F)(F)c1ccc(NC(=S)N2CCC(CN3CCC(c4c[nH]c5ccccc45)CC3)CC2)cc1 | 100
CCCCCc1cc(O)c2c3c(c(=O)oc2c1)CN(C)CC3 | 100
CC(C)c1ccc(C=CC(=O)NC2CCC(CN3CCC(c4c[nH]c5ccccc45)CC3)CC2)cc1 (stereo unspecified) | 100
O=C(/C=C/c1ccc(Cl)c(Cl)c1)N1CCC2CC(N3CCC(c4c[nH]c5ccccc45)CC3)CCC2C1 (stereo unspecified) | 100
CC(C)/C(=C(/F)CN1C(=O)C(NC(=O)c2cc3ccccc3[nH]2)C(=O)N(c2ccccc2)c2ccccc21)c1ccccc1 (stereo unspecified) | 98
C=C[C@H]1CN2CC[C@H]1C[C@H]2[C@H](O)c1cc(/C=C/c2ccc(F)cc2)nc2ccc(OC)cc12.Cl | 99
CN(c1cc(NC(=O)c2cccs2)ccn1)C1CCN(Cc2cccc(C#N)c2)CC1.O=C(O)C(F)(F)F | 90
C=C[C@H]1CN2CC[C@H]1C[C@@H]2[C@@H](O)c1ccnc2ccccc12 [CINCHONINE] | 100
CC[C@H]1CN2CC[C@@H]1C[C@H]2[C@H](O)c1cc(N2CCC(CO)CC2)nc2ccc(OC)cc12 | 99
N#Cc1c(Cl)cccc1Oc1ccc(S(=O)(=O)N2CCC(CN3CCC(c4c[nH]c5ccccc45)CC3)CC2)cc1 | 100
COC(=O)c1ccc(CC(C)NCC(O)c2cc(Cl)c(N)c(Cl)c2)cc1 (stereo unspecified) | 91
CN1CC=C(c2c[nH]c3ccc(OCc4ccccc4)cc23)CC1 | 95
CC[C@H]1CN2CC[C@H]1C[C@H]2[C@H](O)c1cc(N2CCCC2)nc2ccc(OC)cc12 | 98
CCCCCOc1ccc(CC(C)NCC(O)c2cccc(Cl)c2)cc1 (stereo unspecified) | 100
CC[C@H]1CN2CC[C@@H]1C[C@@H]2[C@@H](O)c1cc(-c2ccc(F)cc2)nc2ccc(OC)cc12.Cl | 98
NC(=O)CN1CC=C(c2c[nH]c3ccc(Br)cc23)CC1 | 83
CC[C@H]1CN2CC[C@H]1C[C@H]2[C@H](O)c1cc(-c2ccc(SC)cc2)nc2ccc(OC)cc12.Cl | 98
CCc1ccc(CN2CCC(CN(C(=O)c3ccccc3)c3ccc(Cl)cc3)CC2)cc1 | 96

SMILES | Inhibition [%]
O=C(NC1CCC(CN2CCC(c3c[nH]c4ccccc34)CC2)CC1)c1csc(-c2cccc(Cl)c2Cl)n1 (stereo unspecified) | 99
CO/C(=C\C=C\c1cc2cc(Cl)c(Cl)cc2[nH]1)C(=O)N[C@H]1CN2CCC1CC2 | 82
CC(C)(C)c1ccc(Cn2nc(C(=O)N3CCN(C(=O)C4CCCO4)CC3)c3ccccc32)cc1 (stereo unspecified) | 90
CS(=O)(=O)Nc1ccc2[nH]cc(C3CCN(CC4CCN(C(=O)/C=C/c5ccc(Cl)c(Cl)c5)CC4)CC3)c2c1 | 100
O=C(/C=C/c1ccc(Cl)c(Cl)c1)NCc1ccc(CN2CCC(c3c[nH]c4ccccc34)CC2)cc1 | 100
O=C(/C=C/c1ccc(Cl)c(Cl)c1)NCCCCCN1C2CCC1CC(c1c[nH]c3ccccc13)C2 (stereo unspecified) | 98
CC[C@H]1CN2CC[C@@H]1C[C@H]2[C@H](O)c1cc(N2CCOCC2)nc2ccc(OC)cc12 | 99
Fc1ccc(N(c2nc(-c3cc(F)cc(C(F)(F)F)c3)cs2)C2CCNCC2)cc1.O=C(O)C(F)(F)F | 95
COc1ccc(C(=O)C2CC2CN2CC=C(c3c(C)[nH]c4ccccc34)CC2)cc1 (stereo unspecified) | 96
Cn1cc(CN2CCC(CCOC(c3ccccc3)c3ccccc3)CC2)cn1 | 99
COc1ccc(CCNCc2ccc3c(C)cc(N)nc3c2)cc1 | 100
Cl.O=C(CC1CCCC1)N(CC1CCN(Cc2ccc(C(F)(F)F)cc2)CC1)c1ccc(N2CCOCC2)c(F)c1 | 92
COc1ccc(CN2CCN(CCOC(c3ccccc3)c3ccccc3)CC2)c(O)c1 | 96
Cc1[nH]c2ccccc2c1C1=CCN(CCCCCNC(=O)/C=C/c2ccc(Cl)c(Cl)c2)CC1 | 97
C[C@@H](CC1CCCCC1)NCc1ccccc1O | 98
CC(C)CN1CCC(N(C)c2cc(NC(=O)c3cccc(F)c3)ccn2)CC1.O=C(O)C(F)(F)F | 97
O=C(Nc1cc(C(F)(F)F)cc(C(F)(F)F)c1)N1CCC(CN2CCC(c3c[nH]c4ccccc34)CC2)CC1 | 100
COc1ccc(C[C@@H](C)NC[C@H](O)c2cccc(Cl)c2)cc1F | 89
CC[C@H]1CN2CC[C@H]1C[C@H]2[C@H](O)c1cc(-c2ccccc2F)nc2ccc(OC)cc12.Cl | 99

Test system: Plasmodium falciparum
Assay: GSK_TCMDC: Inhibition of Plasmodium falciparum Dd2 in whole red blood cells, using parasite LDH activity as an index of growth. Test compounds present at 2uM
Format: functional

SMILES | Inhibition [%]
COc1c(F)cc(CC(C)NCC(O)c2cccc(Cl)c2)cc1F.Cl (stereo unspecified) | 86
FC(F)(F)c1ccc(NC(=S)N2CCC(CN3CCC(c4c[nH]c5ccccc45)CC3)CC2)cc1 | 45
CCCCCc1cc(O)c2c3c(c(=O)oc2c1)CN(C)CC3 | 99
CC(C)c1ccc(C=CC(=O)NC2CCC(CN3CCC(c4c[nH]c5ccccc45)CC3)CC2)cc1 (stereo unspecified) | 85
O=C(/C=C/c1ccc(Cl)c(Cl)c1)N1CCC2CC(N3CCC(c4c[nH]c5ccccc45)CC3)CCC2C1 (stereo unspecified) | 99
CC(C)/C(=C(/F)CN1C(=O)C(NC(=O)c2cc3ccccc3[nH]2)C(=O)N(c2ccccc2)c2ccccc21)c1ccccc1 (stereo unspecified) | 82
C=C[C@H]1CN2CC[C@H]1C[C@H]2[C@H](O)c1cc(/C=C/c2ccc(F)cc2)nc2ccc(OC)cc12.Cl | 99
CN(c1cc(NC(=O)c2cccs2)ccn1)C1CCN(Cc2cccc(C#N)c2)CC1.O=C(O)C(F)(F)F | 69
C=C[C@H]1CN2CC[C@H]1C[C@@H]2[C@@H](O)c1ccnc2ccccc12 [CINCHONINE] | 2
CC[C@H]1CN2CC[C@@H]1C[C@H]2[C@H](O)c1cc(N2CCC(CO)CC2)nc2ccc(OC)cc12 | 99
N#Cc1c(Cl)cccc1Oc1ccc(S(=O)(=O)N2CCC(CN3CCC(c4c[nH]c5ccccc45)CC3)CC2)cc1 | 67
COC(=O)c1ccc(CC(C)NCC(O)c2cc(Cl)c(N)c(Cl)c2)cc1 (stereo unspecified) | 66
CN1CC=C(c2c[nH]c3ccc(OCc4ccccc4)cc23)CC1 | 97
CC[C@H]1CN2CC[C@H]1C[C@H]2[C@H](O)c1cc(N2CCCC2)nc2ccc(OC)cc12 | 100
CCCCCOc1ccc(CC(C)NCC(O)c2cccc(Cl)c2)cc1 (stereo unspecified) | 99
CC[C@H]1CN2CC[C@@H]1C[C@@H]2[C@@H](O)c1cc(-c2ccc(F)cc2)nc2ccc(OC)cc12.Cl | 64
NC(=O)CN1CC=C(c2c[nH]c3ccc(Br)cc23)CC1 | 0
CC[C@H]1CN2CC[C@H]1C[C@H]2[C@H](O)c1cc(-c2ccc(SC)cc2)nc2ccc(OC)cc12.Cl | 99
CCc1ccc(CN2CCC(CN(C(=O)c3ccccc3)c3ccc(Cl)cc3)CC2)cc1 | 95

SMILES | Inhibition [%]
O=C(NC1CCC(CN2CCC(c3c[nH]c4ccccc34)CC2)CC1)c1csc(-c2cccc(Cl)c2Cl)n1 (stereo unspecified) | 41
CO/C(=C\C=C\c1cc2cc(Cl)c(Cl)cc2[nH]1)C(=O)N[C@H]1CN2CCC1CC2 | 36
CC(C)(C)c1ccc(Cn2nc(C(=O)N3CCN(C(=O)C4CCCO4)CC3)c3ccccc32)cc1 (stereo unspecified) | 83
CS(=O)(=O)Nc1ccc2[nH]cc(C3CCN(CC4CCN(C(=O)/C=C/c5ccc(Cl)c(Cl)c5)CC4)CC3)c2c1 | 92
O=C(/C=C/c1ccc(Cl)c(Cl)c1)NCc1ccc(CN2CCC(c3c[nH]c4ccccc34)CC2)cc1 | 86
O=C(/C=C/c1ccc(Cl)c(Cl)c1)NCCCCCN1C2CCC1CC(c1c[nH]c3ccccc13)C2 (stereo unspecified) | 4
CC[C@H]1CN2CC[C@@H]1C[C@H]2[C@H](O)c1cc(N2CCOCC2)nc2ccc(OC)cc12 | 99
Fc1ccc(N(c2nc(-c3cc(F)cc(C(F)(F)F)c3)cs2)C2CCNCC2)cc1.O=C(O)C(F)(F)F | 10
COc1ccc(C(=O)C2CC2CN2CC=C(c3c(C)[nH]c4ccccc34)CC2)cc1 (stereo unspecified) | 94
Cn1cc(CN2CCC(CCOC(c3ccccc3)c3ccccc3)CC2)cn1 | 100
COc1ccc(CCNCc2ccc3c(C)cc(N)nc3c2)cc1 | 69
Cl.O=C(CC1CCCC1)N(CC1CCN(Cc2ccc(C(F)(F)F)cc2)CC1)c1ccc(N2CCOCC2)c(F)c1 | 97
COc1ccc(CN2CCN(CCOC(c3ccccc3)c3ccccc3)CC2)c(O)c1 | 84
Cc1[nH]c2ccccc2c1C1=CCN(CCCCCNC(=O)/C=C/c2ccc(Cl)c(Cl)c2)CC1 | 89
C[C@@H](CC1CCCCC1)NCc1ccccc1O | 67
CC(C)CN1CCC(N(C)c2cc(NC(=O)c3cccc(F)c3)ccn2)CC1.O=C(O)C(F)(F)F | 10
O=C(Nc1cc(C(F)(F)F)cc(C(F)(F)F)c1)N1CCC(CN2CCC(c3c[nH]c4ccccc34)CC2)CC1 | 99
COc1ccc(C[C@@H](C)NC[C@H](O)c2cccc(Cl)c2)cc1F | 75
CC[C@H]1CN2CC[C@H]1C[C@H]2[C@H](O)c1cc(-c2ccccc2F)nc2ccc(OC)cc12.Cl | 98
